L3MBTL1 inh: L3MBTL1 (human) inhibition; AlphaScreen L3MBTL1–H3K9me1 peptide binding; Q9Y468; AID 485360; 0.66% of 230,000 active; Potency, µM (top dose mostly 57.1 µM), for the others: at the top dose activity, negative = inhibition, actives largely listed as inhibitors; further: on the % scale 0 is the no-effect control and ±100 the full control effect; nearly all actives have a fitted effect of over 60% in size
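First, the protein-peptide complex forms for 30 min at room temperature (L3MBTL1 50 nM, biotinylated H3K9me1 peptide 75 nM). Next, compounds are pin-transferred and incubated 30 min. Finally, AlphaScreen beads are added and read after 30 min.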
HttQ103 aggreg: mutant huntingtin aggregation inhibition | Potency, µM (top dose mostly 46.1 µM), inactives show at the top dose activity change, negative = inhibition, usual class: inhibitors | 1.1% of 220,000 active | PC12 HttQ103-GFP aggregates, Acumen cytometry, 40 h | AID 1688; further: on the % scale 0 is the no-effect control and ±100 the full control effect; nearly all actives have a fitted effect of over 60% in size
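Quantitative HTS on tebufenozide-induced (100 nM) PC12 cells stably expressing polyQ103 Huntingtin exon 1–GFP. Reduction of bright GFP aggregates, detected by laser scanning cytometry after lysis, identified actives across the titration.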
HTT ATP protect: cytoprotection in Huntington HTT-Q103 PC12 cell model | Potency, µM (doses to about 56.4 µM), for the others: cytoprotection (ATP increase), actives largely listed as activators | 0.14% of 230,000 active | AID 1471 | PC12 HTT-Q103 induced, cytoprotection, ATP luminescence, 40 h; further: % of control where 0% means no effect; nearly all actives have a fitted effect of over 45% in size
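Cells were plated at 1500 per well in phenol red-free DMEM with 5% equine and 5% calf serum. Tebufenozide (100 nM final) and compounds were added, then ATPlite reagent, and luminescence was read.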
KDM4E inh: inhibitors of human JMJD2E histone demethylase. B2RXH2. JMJD2E catalytic domain, FDH-coupled NADH fluorescence (FDH is formaldehyde dehydrogenase). Potency, µM (doses to about 57.1 µM), inactives show at the top dose activity change, negative = inhibition, actives largely listed as inhibitors. 1.6% of 230,000 active. AID 2147; active means well fitted inhibition curve with a large enough effect, not every such curve was filed as active; inconclusive means small, poorly fitted or top-dose-only effect, or another doubt; inactive means no such curve, though single readings can be large or run the other way;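 further: 0% = wells with enzyme and -100% = buffer wells without enzyme; nearly all actives have a fitted effect of over 50% in size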
* hit, by the source's call; ? = inconclusive; nt = not tested or not shown; ! = a repeat was not active; [ ] = another dose, or the depositor's remark. Rows were chosen to be rich in hits. Some 1.8% of all compounds tested hit in one or more screens of this group. Unless noted, the call rests on the fitted dose curve; in most records, active means well fitted curve in the direction sought with a large enough effect; inconclusive means small, poorly fitted or top-dose-only effect, or another doubt; inactive means no such curve, though single readings can be large; an effect the other way counts as inactive or inconclusive. Potency means the concentration at half of the fitted maximal effect.

SMILES | L3MBTL1 inh | HttQ103 aggreg | HTT ATP protect | KDM4E inh
CC[n+]1c(/C=C(/C)SC)sc2ccccc21 | 14.4% | -16.5% | -5.9%[10 µM] | -7.7%
O=c1c(O)c(-c2cccs2)oc2ccccc12 | 21.5% | 11.2µM* | 17.3%[10 µM] | ?
Cn1cccc1CC(=O)N/N=C/C=C/c1ccco1 | 25.1µM* | 4.0% | -40.2%[10 µM] | 3.8%
CCCCC[C@H](O)/C=C/C=C\CCCCCCCCCC(=O)O | nt | nt | -18.6% | 9.2%
CCN(CC)c1ccc(N=Nc2ncn[nH]2)cc1 | -10.1% | -15.0% | -145.7% | 14.1µM*
Cc1ccc(-n2c(-c3ccccc3)c[n+]3c2CCc2ccccc2-3)c(C)c1 | -3.5% | 3.16µM* | -75.2% | -25.4%
C=CCC(Nc1ccc(OC)cc1)C(=O)OCC (stereo not drawn) | nt | nt | 13.6% | 9.6%
O=S(=O)(c1ccc2c(c1)C(=NO)c1cc(S(=O)(=O)N3CCCCC3)ccc1-2)N1CCCCC1 | -5.2% | ? | -135.5%[10 µM] | ?
COc1ccccc1-c1cc(NCc2cnc(C)cn2)ncn1 | nt | nt | -3.5% | nt
O=C(O)c1ccccc1-c1oc2cc(O)ccc2c(=O)c1Oc1ccccc1 | nt | nt | -53.6% | ?
Oc1cc2c(cc1O)[C@H](c1ccccc1)CNCC2 | nt | nt | 27.4% | 14.1µM*
CCC(C)C(N)C(=O)O (stereo not drawn) | nt | -1.0% | 5.2% | nt
Cc1cc(C)n(C(=O)/C(C#N)=N/Nc2cc(Cl)cc(Cl)c2)n1 | 5.2% | 12.6µM* | -161.4% | -1.7%
CCc1ccc(C(=O)COC(=O)c2cc([N+](=O)[O-])ccc2NCCO)cc1 | -14.5% | -11.5% | 16.5%[0.074 µM] | -0.7%
COc1ccc(N=c2ssnc2Cl)cc1 | -1.3% | 9.0% | -4.4%[10 µM] | 20µM*
COc1ccc2cc(C(=O)N/N=C/c3sc4ccccc4c3O)ccc2c1 | -9.6% | ? | -4.8%[10 µM] | ?
O=C1OC(C2=CCCCC2)=NC12CC2 | nt | nt | 1.2%[10 µM] | nt
COc1ccc(NC(=O)Nc2nc(C)cc(C)n2)c(OC)c1 | 2.4% | 28.2µM* | nt | 1.9%
CN1CCc2c(sc(NC(=O)c3cc4cc([N+](=O)[O-])ccc4s3)c2C(N)=O)C1 | nt | 7.08µM* | -201.9% | -4.5%
CC1CCC2C(=O)N3C(CCC(C)[C@@H]3c3ccc(-c4ccco4)cc3)C(=O)N2C1c1cccc(N2CCCC2=O)c1 (stereo partly drawn) | nt | nt | 11.9%[10 µM] | nt
COc1ccccc1N1CCN(Cc2cc(Br)c(O)c3ncccc23)CC1 | nt | 10µM* | -49.7% | 25.1µM*
COc1cccc(Cn2c(=O)c(-c3cn(C)c4ccccc34)nc3cnc(N4CCNCC4)nc32)c1 | nt | nt | -112.5% | nt
COc1cc(NC2CCCCC2O)c2nc(-c3ccc(Cl)cc3)ccc2c1 (stereo not drawn) | 25.4% | 10.9%[9.22 µM] | 13.1%[10 µM] | 22.4µM*
CCc1c(C)nc2ncnn2c1Nc1ccc(C#N)c(Cl)c1 | 23.2% | 12.6µM* | -3.1% | 0.4%
C#CCN1C(=O)S/C(=C\c2ccc(-c3ccc(C(=O)O)cc3C)o2)C1=O | 5.01µM* | nt | nt | nt
SMILES | L3MBTL1 inh | HttQ103 aggreg | HTT ATP protect | KDM4E inh
COc1cccc(-c2cc(NCc3cnc(C)cn3)ncn2)c1 | nt | nt | -122.5% | nt
CC(=O)c1c(C)n(-c2ccccc2)c2ccc(O)cc12 | nt | 10µM* | 25.7% | 7.3%
O=C1C2=CC[C@@H]3C(=O)N(c4ccc(F)cc4F)C(=O)[C@H]3[C@H]2[C@H](O)[C@H]2O[C@H]12 | nt | nt | 3.16µM* | nt
CCC(=O)N(C1=C(NC)C(=O)c2ccccc2C1=O)C(C)C | nt | 28.2µM* | -110.2% | -16.3%
CCOc1cc(S(=O)(=O)N2CCN(Cc3ccccc3)CC2)ccc1Br | nt | 11.2µM* | -0.9%[0.074 µM] | -7.7%
CNC(=O)c1nnsc1S(=O)(=O)c1ccc(Cl)cc1 | ? | 3.16µM* | -140.1% | -0.9%
Fc1ccc(Nc2ncnc3ccc(-c4ccoc4)cc23)cc1 | nt | nt | -14.4% | nt
COc1ccc(/C=C/C2=CC3(C)CC2(C)C(c2ccc(OC)cc2)CC3=O)cc1 (stereo not drawn) | nt | nt | 12.5%[10 µM] | nt
Oc1ccccc1C1CC(c2cccs2)=NC(c2cccc(Br)c2)N1 (stereo not drawn) | nt | 11.2µM* | -46.7% | -3.8%
N[C@@H]1C=CC=C(C(=O)O)C1 | nt | nt | 4.4%[1.9 µM] | nt
Cc1cccc(N2C(=O)CC(Sc3nnc(C)s3)C2=O)c1 (stereo not drawn) | -3.0% | 14.1µM* | -4.2%[10 µM] | -2.8%
CCn1c(SCC(=O)N/N=C/C=C/c2ccco2)nnc1-c1ccc(OC)cc1 | ? | 10.1% | 7.5%[10 µM] | -5.1%

From PubChem BioAssay
